The record followed here is ChEMBL document CHEMBL1961873, “Compounds: GSK PKIS; Assays: Nanosyn kinase panel” (2012).

Structures are written as SMILES.
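Further: value is the mean inhibition of EPHA2, measured in the GSK PKIS screen.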

The assay deals with Ephrin type-A receptor 2 (Homo sapiens) (UniProt P29317). Conditions: at 1 µM.
Chain of Ephrin type-A receptor 2 (Homo sapiens) (P29317 whole entry): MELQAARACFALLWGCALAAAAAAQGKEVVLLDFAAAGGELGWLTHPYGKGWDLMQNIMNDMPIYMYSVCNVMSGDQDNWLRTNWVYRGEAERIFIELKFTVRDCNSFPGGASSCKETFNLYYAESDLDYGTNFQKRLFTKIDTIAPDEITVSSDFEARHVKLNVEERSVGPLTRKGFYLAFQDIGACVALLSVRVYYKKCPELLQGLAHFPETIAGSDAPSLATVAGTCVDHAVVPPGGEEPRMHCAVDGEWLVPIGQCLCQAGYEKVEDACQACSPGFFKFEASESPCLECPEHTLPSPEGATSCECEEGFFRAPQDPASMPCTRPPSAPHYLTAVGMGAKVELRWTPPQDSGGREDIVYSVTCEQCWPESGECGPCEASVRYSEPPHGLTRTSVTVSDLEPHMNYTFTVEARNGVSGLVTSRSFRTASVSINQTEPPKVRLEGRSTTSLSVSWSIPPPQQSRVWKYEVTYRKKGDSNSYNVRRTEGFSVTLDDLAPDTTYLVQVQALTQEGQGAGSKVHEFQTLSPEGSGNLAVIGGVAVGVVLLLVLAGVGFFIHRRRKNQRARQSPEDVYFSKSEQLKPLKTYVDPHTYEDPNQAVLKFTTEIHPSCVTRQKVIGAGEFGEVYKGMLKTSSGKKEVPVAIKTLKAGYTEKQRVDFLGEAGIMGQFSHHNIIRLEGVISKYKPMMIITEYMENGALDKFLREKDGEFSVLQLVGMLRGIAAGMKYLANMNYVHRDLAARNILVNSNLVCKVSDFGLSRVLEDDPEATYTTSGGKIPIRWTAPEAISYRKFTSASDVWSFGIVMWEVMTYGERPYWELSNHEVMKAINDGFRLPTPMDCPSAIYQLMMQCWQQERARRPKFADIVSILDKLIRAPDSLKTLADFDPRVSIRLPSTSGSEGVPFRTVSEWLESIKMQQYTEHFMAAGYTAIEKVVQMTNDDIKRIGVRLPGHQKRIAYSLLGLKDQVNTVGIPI
In general, inhibition refers to the drop in the measured response relative to a control, in per cent. With `CN(C)C(=O)O[C@H]1CN[C@H](C#Cc2cc3ncnc(Nc4ccc(OCc5cccc(F)c5)c(Cl)c4)c3s2)C1`, the inhibition is 0.86%.

Regarding `CCS(=O)(=O)c1ccc(OC)c(Nc2ncc(-c3cccc(OC)c3)o2)c1`, the inhibition was 3.85%.

`COc1cc2ncn(-c3cc(OCc4ccccc4S(C)(=O)=O)c(C#N)s3)c2cc1OC`: the inhibition is 34.4%.

`[O-][S+]1CCN(Cc2ccc(-c3ccc4ncnc(Nc5ccc(OCc6ccccc6)c(Cl)c5)c4c3)o2)CC1`: the inhibition was -2.96%.

For the compound `OCc1ccc(-c2nc(-c3ccccn3)c(-c3ccc4c(c3)OCO4)[nH]2)cc1`, the inhibition stood at 2.31%.

For the compound `COc1cc(/C=N/Nc2ncnc3c2cnn3C(C)C)ccc1O`, the inhibition was 21.1%.

Regarding `Nc1nccc(-c2c(-c3ccc(F)cc3)nn3cc(C(F)(F)F)ccc23)n1`, the inhibition is -0.02%.

In the case of `CN(C)CCCn1c(-c2nonc2N)nc2cnccc21`, the inhibition is 0.27%.

For the compound `COc1cc(Nc2nccc(-c3cnn4ncccc34)n2)cc(OC)c1`, the inhibition was 24.3%.

Regarding `NS(=O)(=O)c1cccc(-c2cc3ccncc3cc2OCc2ccccc2)c1`, the inhibition was found to be 1.53%.

Take `CN1CCN(C(=O)c2ccc(NC(=O)Nc3ccc(N(C)c4ccnc(Nc5ccc(CS(C)(=O)=O)cc5)n4)cc3)cc2)CC1`: the inhibition worked out at 5.09%.

Regarding `Cc1ccc(NC(=O)CC2CC2)cc1-c1ccc(C(=O)NCC2CC2)cc1`, the inhibition was found to be 1.4%.

On to `CN(c1ccc(NC(=O)Nc2ccc(OC(F)(F)F)cc2)cc1)c1ccnc(Nc2cccc(S(N)(=O)=O)c2)n1`, for which the inhibition came out at 35.4%.

As for `C[C@@H](Oc1cc(-n2cnc3ccc(OC[C@@H](O)CO)cc32)sc1C(N)=O)c1ccccc1Cl`, the inhibition is -4.51%.

Regarding `Cc1ccc(C(=O)NC2CC2)cc1-c1ccc2[nH]ncc2c1`, the inhibition is -1.67%.

For `COc1ccc(-c2nn3ncccc3c2-c2ccnc(Nc3cccc(C(F)(F)F)c3)n2)cc1`, the inhibition is -0.64%.

For `CN(C)C(=O)O[C@@H]1CN[C@@H](C#Cc2cc3ncnc(Nc4ccc(OCc5cccc(F)c5)c(Cl)c4)c3s2)C1`, the inhibition amounted to 1.05%.

On to `CC(C)c1ccc2c(c1)NC(=O)/C2=N/Nc1ccc(S(N)(=O)=O)cc1`, for which the inhibition was -1.68%.

For `NS(=O)(=O)c1ccc(NC=C2C(=O)Nc3ccc4ncsc4c32)cc1`, the inhibition was 7.25%.

As for `C[C@@H](Oc1cc(-n2cnc3ccc(OCC4CCN(C)CC4)cc32)sc1C(N)=O)c1ccccc1C(F)(F)F`, the inhibition is -3.26%.

With `CN(C)c1cc2c(Nc3ccc4c(cnn4Cc4ccccc4)c3)ncnc2cn1`, the inhibition came to 0.17%.

As for `Cc1ccc(Nc2ccnc(Nc3cccc(C(N)=O)c3)n2)cc1O`, the inhibition came out at 23.3%.

On to `CCS(=O)(=O)c1ccc(OC)c(Nc2nccc(N(C)c3ccc4c(C)n[nH]c4c3)n2)c1`, for which the inhibition was determined as 10.1%.

`COC(=O)Nc1nc2cc(Oc3ccc(NC(=O)Nc4cccc(Br)c4)cc3)ccc2[nH]1`: the inhibition came out at 55.2%.

With `CC(C)c1ccc(Nc2nccc(-c3cnn4ncccc34)n2)cc1`, the inhibition was determined as 0.28%.

For `NS(=O)(=O)c1ccc(N/N=C2\C(=O)Nc3ccc(Cl)cc32)cc1`, the inhibition amounted to 1.3%.

Consider `COc1cccc(-n2ncc3c(N/N=C/c4ccc(C)cc4)ncnc32)c1`, for which the inhibition is 1.1%.

On to `CCn1c(-c2nonc2N)nc2ccc(F)cc21`, for which the inhibition is 0.43%.

Take `COc1cc2ncnc(Nc3ccc4c(cnn4Cc4ccccc4)c3)c2cc1OC`: the inhibition was -2.26%.

Take `Nc1nccc(C#Cc2cncnc2Nc2ccc(OCc3cccc(F)c3)c(Cl)c2)n1`: the inhibition was found to be 1.27%.

Consider `Cc1cc(-c2ccccn2)cc(C)c1/C=C/c1cncc(-c2nn[nH]n2)c1`, for which the inhibition turned out to be 2.96%.

With `CS(=O)(=O)Nc1cccc(-c2ccc3c(NC(=O)C4CC4)n[nH]c3c2)c1`, the inhibition was 1.68%.

Consider `O=C1Nc2ccc(-c3cccnc3)cc2C1=Cc1cc(Br)c(O)c(Br)c1`, for which the inhibition turned out to be 0.76%.
